Inconclusive results are not listed. A call without a number means that no potency is given here. A number with no mark means an inactive call. The source made the active and inactive calls. Unless noted, calls come from the whole dose curve; as a rule, active = well fitted curve in the direction sought with a large enough effect; inconclusive = small, poorly fitted or top-dose-only effect, or another doubt; inactive = no such curve, though single readings can be large; an effect the other way counts as inactive or inconclusive.
Key:
[1] = biological target: Calcium and integrin-binding protein 1 (Homo sapiens) (UniProt Q99828); assay: Primary qHTS for Identification of Calcium Integrin Binding Protein 1 (CIB1) Competitor (AID 1508620);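 note: GST tagged CIB1 binding a fluorescein labelled alphaIIb integrin peptide tracer; top concentration of the series differs between compounds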
Calcium and integrin-binding protein 1 (Homo sapiens), sequence (Q99828 whole entry, looked up): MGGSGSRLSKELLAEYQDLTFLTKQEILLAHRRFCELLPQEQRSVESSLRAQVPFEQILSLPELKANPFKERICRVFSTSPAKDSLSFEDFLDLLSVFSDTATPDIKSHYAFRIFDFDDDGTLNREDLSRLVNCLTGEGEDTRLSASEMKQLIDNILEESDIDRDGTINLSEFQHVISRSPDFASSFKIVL
Outline: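 Fluorescence polarization competition: GST-tagged CIB1 (1 uM final) preincubated with compound 15 min at room temperature, then FITC-labelled alphaIIb peptide (100 nM final) added. After 15 min at room temperature, polarization read at Ex 480/Em 540.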

[2] = Primary qHTS for inhibitors of nuclear receptor binding SET domain protein 2 (NSD2) in an isogenic RCH-ACV NSD2 p.E1099K mutant (9B) (AID 1645876); note: nearly all actives have a fitted effect of over 70% in size; note: potency is the fitted concentration of half-maximal effect
[3] = biological target: Cytochrome P450 2C9 (Homo sapiens) (UniProt P11712); assay: Cytochrome P450 family 2 subfamily C member 9 (CYP2C9) small molecule antagonists: luciferase biochemical (cell-free) qHTS assay (AID 1645842; active = well fitted curve in the direction sought with a large enough effect in the repeat runs; an effect the other way counts as inactive or inconclusive; note: nearly all actives have a fitted effect of over 55% in size; note: potency is the fitted concentration of half-maximal effect)
Cytochrome P450 2C9 (Homo sapiens), sequence (P11712 whole entry, looked up): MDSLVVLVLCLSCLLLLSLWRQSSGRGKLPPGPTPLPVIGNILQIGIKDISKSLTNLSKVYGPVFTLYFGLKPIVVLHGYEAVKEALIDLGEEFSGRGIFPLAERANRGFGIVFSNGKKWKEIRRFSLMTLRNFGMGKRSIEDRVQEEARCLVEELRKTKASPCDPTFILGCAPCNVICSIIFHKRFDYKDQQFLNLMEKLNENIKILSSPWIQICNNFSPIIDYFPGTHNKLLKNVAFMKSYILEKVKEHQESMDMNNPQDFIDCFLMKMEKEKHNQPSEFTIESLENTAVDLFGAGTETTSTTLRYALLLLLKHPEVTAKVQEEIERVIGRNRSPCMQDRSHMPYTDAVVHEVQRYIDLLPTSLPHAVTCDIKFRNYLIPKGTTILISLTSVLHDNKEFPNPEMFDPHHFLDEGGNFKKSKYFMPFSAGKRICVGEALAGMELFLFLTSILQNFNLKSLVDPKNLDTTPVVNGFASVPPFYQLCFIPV
Outline: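 Luminescence, after 20 min with luciferin detection reagent, reflected CYP2C9 turnover during a 1 h NADPH-driven reaction at 37C. Enzyme-substrate mix contained 0.4% bovine serum albumin and was preincubated with compound 10 min at room temperature.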

[4] = Primary qHTS for inhibitors of nuclear receptor binding SET domain protein 2 (NSD2) in an RCH-ACV wild type WT cells (2C) (AID 1645877); note: nearly all actives have a fitted effect of over 70% in size; note: potency is the fitted concentration of half-maximal effect
[5] = biological target: N-terminal Xaa-Pro-Lys N-methyltransferase 1 (Homo sapiens) (UniProt Q9BV86); assay: Confirmatory qHTS for Inhibitors of N-terminal methyltransferase 1 (NTMT1): MTaseGlo Assay (AID 1645874); note: nearly all actives have a fitted effect of over 65% in size; note: potency is the fitted concentration of half-maximal effect
N-terminal Xaa-Pro-Lys N-methyltransferase 1 (Homo sapiens), sequence (Q9BV86 whole entry, looked up): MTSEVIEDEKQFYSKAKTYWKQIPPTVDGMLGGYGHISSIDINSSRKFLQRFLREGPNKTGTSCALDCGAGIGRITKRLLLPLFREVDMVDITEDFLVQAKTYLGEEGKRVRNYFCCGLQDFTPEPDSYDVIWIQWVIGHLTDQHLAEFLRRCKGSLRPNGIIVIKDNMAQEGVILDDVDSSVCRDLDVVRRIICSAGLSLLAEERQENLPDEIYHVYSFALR
Outline: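 NTMT1 (125 nM) preincubated 15 min with compound and 100 uM SAM, then 1 uM SPKRIA peptide added for 30 min at room temperature. SAH detected by MTase-Glo luminescence; normalized to no-enzyme and DMSO controls, fitted to 4-parameter Hill.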

| SMILES | Potency [1] | Potency [2] | Potency [3] | Potency [4] | Potency [5] |
| --- | --- | --- | --- | --- | --- |
| C=C1C(O)CC2C(C(=O)O)=COC(OC3OC(CO)C(O)C(O)C3OC(=O)/C=C\c3ccc(O)cc3)C12 (centres undefined) | inactive | inactive |  |  |  |
| O=C(c1c2ccccc2cc2ccccc12)N1CCC(N2CCC[C@@H](C(=O)N3CCOCC3)C2)CC1 | inactive | inactive | inactive | inactive |  |
| O=C(OCC1=CC(Cl)C(O)C(OC(=O)c2ccccc2)C1O)c1ccccc1 (centres undefined) | inactive | inactive |  |  |  |
| NC(=O)NCCCC(NC(=O)Cc1ccccc1)C(=O)O (centres undefined) | inactive | inactive |  |  |  |
| CS(=O)(=O)c1ccccc1N1CCN(c2nc3c(c(=O)[nH]2)CSCC3)CC1 | inactive | inactive | 8.49 µM (active) | inactive |  |
| O=C(Nc1cc(-c2ccccc2)nn1-c1ccccc1)c1ccc([N+](=O)[O-])cc1 | inactive | inactive | 1.51 µM (active) | inactive |  |
| O=C(N[C@@H]1CC[C@@H](c2cccc(F)c2F)CN(CC(F)(F)F)C1=O)N1CCC(n2c(=O)[nH]c3ncccc32)CC1 | inactive |  | 12 µM (active) | 16.3 µM (active) |  |
| Cc1cn(-c2cc(NC(=O)c3ccc(C)c(Nc4nccc(-c5cnccn5)n4)c3)cc(C(F)(F)F)c2)cn1 | inactive | inactive | 1.51 µM (active) | inactive |  |
| C=C1CC[C@@H]2C(C)(C)CCC[C@@]2(C)[C@@H]1CC/C(=C/C(=O)OC)COC(C)=O | inactive | inactive |  |  |  |
| Cc1nnc(-c2sc(NC(=O)[C@H](C(C)C)n3c(=O)[nH]c4ccccc4c3=O)nc2C)o1 | inactive | inactive | 9.52 µM (active) | inactive |  |
| COC(=O)C(CC1(OC(=O)C(C)C)c2ccccc2N2C(=O)C(C)(C)N(O)C21)n1cnc2ccccc2c1=O (centres undefined) | inactive | inactive |  |  |  |
| COc1cccc(CNc2ccc(S(=O)(=O)Nc3nc4ccccc4s3)cc2)c1O | inactive | inactive | 6.74 µM (active) | inactive |  |
| COc1c(C)c(OCC=C(C)C)cc2c1COC2=O | inactive | inactive |  |  |  |
| Cc1ccc(C)c(NC(=O)CNS(=O)(=O)c2ccc3[nH]c(=O)oc3c2)c1 | inactive | inactive | inactive | inactive |  |
| C[C@@]12CC3(S(=O)(=O)O)OC(O1)[C@]1(COC(=O)c4ccccc4)[C@H]3C[C@]21O[C@@H]1O[C@H](CO)[C@@H](O)[C@H](O)[C@H]1O | inactive | inactive |  |  |  |
| C=C1CC/C=C(/C(=O)O)CCC2C1CC2(C)C (centres undefined) | inactive | inactive |  |  |  |
| CC1C2=CC(=O)OC2(O)CC2C1CCC1C(C)(C)CCC(O)C21C (centres undefined) | inactive | 14.2 µM (active) |  |  |  |
| C=C1CCc2occ(C)c2[C@H]2[C@H]1[C@@]13O[C@@]1(C[C@@H](C)[C@H]3OC(C)=O)[C@H]1O[C@@]21C | inactive | inactive |  |  |  |
| O=C(NCC(=O)N1CCCC1)Nc1ccc2ccccc2c1 | inactive | inactive | inactive | inactive |  |
| CC(C)c1cc2c(c(O)c1O)[C@@]13CCCC(C)(C)C1[C@@H](O)[C@@H]2OC3=O (some centres undefined) | inactive |  |  |  | inactive |
| O=C(O)c1ccnc2cc(-c3nc4ccccc4n3CCN3CCCCC3)sc12 | inactive | inactive |  | inactive | inactive |
| C/C=C/C(=O)OC1/C=C/C(O)C(OC(C)=O)CCC(=O)OC1C (centres undefined) | inactive | inactive |  |  |  |
| NC(=O)[C@@H]1CC[C@H](c2ccc(OCc3ccccc3F)cc2)N1 | inactive | inactive | inactive | inactive |  |
| C=Cc1cc2oc(-c3ccc(O)c(F)c3)nc2cc1O | inactive |  |  |  | 31.6 µM (active) |
